Experimental data taken from paper PMC11006913.
Substitutions are numbered along the chain they refer to.

Columns and labels:
Test in all cases: PBM; 200 nM protein, PBS
Settings in all cases: dsDNA, one strand shown
[1] = biological target: T1, VENTX (Homo sapiens, UniProt O95231 78-163, R121Q)
T1 sequence: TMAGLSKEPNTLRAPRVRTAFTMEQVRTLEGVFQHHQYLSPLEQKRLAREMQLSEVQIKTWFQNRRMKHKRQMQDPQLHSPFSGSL

[2] = biological target: T2, VENTX (Homo sapiens, UniProt O95231 78-163)
T2 sequence: T1 sequence with Q44R

[3] = biological target: T3, VENTX (Homo sapiens, UniProt O95231 78-163, Y115F)
T3 sequence: T1 sequence with Y38F, Q44R

[4] = biological target: HOXB6 (Homo sapiens, UniProt P17509 132-218, K202E)
Sequence of HOXB6 (Homo sapiens, UniProt P17509 132-218, K202E) (P17509 132-218 K202E): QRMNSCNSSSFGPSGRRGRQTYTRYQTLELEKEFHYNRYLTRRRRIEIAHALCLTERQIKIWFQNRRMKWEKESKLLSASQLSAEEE

[5] = biological target: HOXB6 (Homo sapiens, UniProt P17509 132-218)
Sequence of HOXB6 (Homo sapiens, UniProt P17509 132-218) (P17509 132-218): as the sequence (P17509 132-218 K202E) above, with E71K counted along it

[6] = biological target: T4, NKX2-6 (Homo sapiens, UniProt A6NCS4 118-204)
T4 sequence: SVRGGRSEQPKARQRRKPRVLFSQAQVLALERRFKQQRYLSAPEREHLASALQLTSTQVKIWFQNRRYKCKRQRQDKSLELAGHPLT

[7] = biological target: T5, NKX2-6 (Homo sapiens, UniProt A6NCS4 118-204, F151L)
T5 sequence: T4 sequence with F34L

[8] = biological target: ALX3 (Homo sapiens, UniProt O95076 139-225, N203Q)
Sequence of ALX3 (Homo sapiens, UniProt O95076 139-225, N203Q) (O95076 139-225 N203Q): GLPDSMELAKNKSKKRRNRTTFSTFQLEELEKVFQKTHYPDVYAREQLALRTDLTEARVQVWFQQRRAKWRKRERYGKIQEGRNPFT

[9] = biological target: ALX3 (Homo sapiens, UniProt O95076 139-225)
Sequence of ALX3 (Homo sapiens, UniProt O95076 139-225) (O95076 139-225): as the sequence (O95076 139-225 N203Q) above, with Q65N counted along it

[10] = biological target: ALX3 (Homo sapiens, UniProt O95076 139-225, L168Q)
Sequence of ALX3 (Homo sapiens, UniProt O95076 139-225, L168Q) (O95076 139-225 L168Q): as the sequence (O95076 139-225 N203Q) above, with L30Q, Q65N counted along it

[11] = biological target: ALX3 (Homo sapiens, UniProt O95076 139-225, L168V)
Sequence of ALX3 (Homo sapiens, UniProt O95076 139-225, L168V) (O95076 139-225 L168V): as the sequence (O95076 139-225 N203Q) above, with L30V, Q65N counted along it

[12] = biological target: ALX3 (Homo sapiens, UniProt O95076 139-225, N203S)
Sequence of ALX3 (Homo sapiens, UniProt O95076 139-225, N203S) (O95076 139-225 N203S): as the sequence (O95076 139-225 N203Q) above, with Q65S counted along it

[13] = biological target: VAX1 (Homo sapiens, UniProt Q5SQQ9 86-172)
Sequence of VAX1 (Homo sapiens, UniProt Q5SQQ9 86-172) (Q5SQQ9 86-172): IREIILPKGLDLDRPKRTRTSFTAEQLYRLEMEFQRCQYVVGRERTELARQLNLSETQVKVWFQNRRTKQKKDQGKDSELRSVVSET

[14] = biological target: VAX1 (Homo sapiens, UniProt Q5SQQ9 86-172, T142I)
Sequence of VAX1 (Homo sapiens, UniProt Q5SQQ9 86-172, T142I) (Q5SQQ9 86-172 T142I): as the sequence (Q5SQQ9 86-172) above, with T57I counted along it

[15] = biological target: VAX1 (Homo sapiens, UniProt Q5SQQ9 86-172, K157R)
Sequence of VAX1 (Homo sapiens, UniProt Q5SQQ9 86-172, K157R) (Q5SQQ9 86-172 K157R): as the sequence (Q5SQQ9 86-172) above, with K72R counted along it

[16] = biological target: MSX2 (Homo sapiens, UniProt P35548 130-214, R199I)
Sequence of MSX2 (Homo sapiens, UniProt P35548 130-214, R199I) (P35548 130-214 R199I): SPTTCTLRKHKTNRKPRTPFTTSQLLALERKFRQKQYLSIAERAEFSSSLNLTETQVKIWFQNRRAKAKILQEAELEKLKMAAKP

[17] = biological target: MSX2 (Homo sapiens, UniProt P35548 130-214)
Sequence of MSX2 (Homo sapiens, UniProt P35548 130-214) (P35548 130-214): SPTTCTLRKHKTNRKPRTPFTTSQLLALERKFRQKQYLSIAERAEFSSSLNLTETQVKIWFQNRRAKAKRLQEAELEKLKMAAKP

[18] = biological target: MSX2 (Homo sapiens, UniProt P35548 130-214, F161Y)
Sequence of MSX2 (Homo sapiens, UniProt P35548 130-214, F161Y) (P35548 130-214 F161Y): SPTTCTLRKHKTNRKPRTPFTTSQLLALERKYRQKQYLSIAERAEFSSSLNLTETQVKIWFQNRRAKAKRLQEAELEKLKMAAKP

[19] = biological target: T6, NKX2-6 (Homo sapiens, UniProt A6NCS4 118-204, R150C)
T6 sequence: T4 sequence with R33C

## CCCCATTA
[1]
  binding signal: 11.5 upbm affinity estimate (log intensity, higher = more binding, comparable within an allelic series)
[2]
  binding signal: 12.3 upbm affinity estimate (log intensity, higher = more binding, comparable within an allelic series)
[3]
  binding signal: 11.3 upbm affinity estimate (log intensity, higher = more binding, comparable within an allelic series)

## GTTAATAA
[1]
  binding signal: 10.8 upbm affinity estimate (log intensity, higher = more binding, comparable within an allelic series)
[2]
  binding signal: 11.2 upbm affinity estimate (log intensity, higher = more binding, comparable within an allelic series)
[3]
  binding signal: 10.6 upbm affinity estimate (log intensity, higher = more binding, comparable within an allelic series)

## CTCGTGGC
[1]
  binding signal: 8.11 upbm affinity estimate (log intensity, higher = more binding, comparable within an allelic series)
[2]
  binding signal: 8.09 upbm affinity estimate (log intensity, higher = more binding, comparable within an allelic series)
[3]
  binding signal: 8.12 upbm affinity estimate (log intensity, higher = more binding, comparable within an allelic series)

## ACTATTTA
[1]
  binding signal: 10.1 upbm affinity estimate (log intensity, higher = more binding, comparable within an allelic series)
[2]
  binding signal: 10.6 upbm affinity estimate (log intensity, higher = more binding, comparable within an allelic series)
[3]
  binding signal: 10.1 upbm affinity estimate (log intensity, higher = more binding, comparable within an allelic series)

## ACGTAATA
[1]
  binding signal: 10.2 upbm affinity estimate (log intensity, higher = more binding, comparable within an allelic series)
[2]
  binding signal: 10.5 upbm affinity estimate (log intensity, higher = more binding, comparable within an allelic series)
[3]
  binding signal: 10.1 upbm affinity estimate (log intensity, higher = more binding, comparable within an allelic series)

## GTCTCCAC
[1]
  binding signal: 8.1 upbm affinity estimate (log intensity, higher = more binding, comparable within an allelic series)
[2]
  binding signal: 8.02 upbm affinity estimate (log intensity, higher = more binding, comparable within an allelic series)
[3]
  binding signal: 8.1 upbm affinity estimate (log intensity, higher = more binding, comparable within an allelic series)

## ACCCGTGC
[1]
  binding signal: 8.15 upbm affinity estimate (log intensity, higher = more binding, comparable within an allelic series)
[2]
  binding signal: 8.32 upbm affinity estimate (log intensity, higher = more binding, comparable within an allelic series)
[3]
  binding signal: 8.18 upbm affinity estimate (log intensity, higher = more binding, comparable within an allelic series)

## AAATTCGT
[1]
  binding signal: 9.56 upbm affinity estimate (log intensity, higher = more binding, comparable within an allelic series)
[2]
  binding signal: 9.96 upbm affinity estimate (log intensity, higher = more binding, comparable within an allelic series)
[3]
  binding signal: 9.72 upbm affinity estimate (log intensity, higher = more binding, comparable within an allelic series)

## TAATGGGA
[1]
  binding signal: 11.5 upbm affinity estimate (log intensity, higher = more binding, comparable within an allelic series)
[2]
  binding signal: 12.4 upbm affinity estimate (log intensity, higher = more binding, comparable within an allelic series)
[3]
  binding signal: 11.3 upbm affinity estimate (log intensity, higher = more binding, comparable within an allelic series)

## CCTGCTGC
[1]
  binding signal: 8.37 upbm affinity estimate (log intensity, higher = more binding, comparable within an allelic series)
[2]
  binding signal: 8.45 upbm affinity estimate (log intensity, higher = more binding, comparable within an allelic series)
[3]
  binding signal: 8.42 upbm affinity estimate (log intensity, higher = more binding, comparable within an allelic series)
[4]
  binding signal: 9.18 upbm affinity estimate (log intensity, higher = more binding, comparable within an allelic series)
[5]
  binding signal: 9.23 upbm affinity estimate (log intensity, higher = more binding, comparable within an allelic series)

## ACGCCGCC
[1]
  binding signal: 8.33 upbm affinity estimate (log intensity, higher = more binding, comparable within an allelic series)
[2]
  binding signal: 8.43 upbm affinity estimate (log intensity, higher = more binding, comparable within an allelic series)
[3]
  binding signal: 8.35 upbm affinity estimate (log intensity, higher = more binding, comparable within an allelic series)
[6]
  binding signal: 9.13 upbm affinity estimate (log intensity, higher = more binding, comparable within an allelic series)
[7]
  binding signal: 9.22 upbm affinity estimate (log intensity, higher = more binding, comparable within an allelic series)

## CGAGCCGC
[1]
  binding signal: 8.16 upbm affinity estimate (log intensity, higher = more binding, comparable within an allelic series)
[2]
  binding signal: 8.17 upbm affinity estimate (log intensity, higher = more binding, comparable within an allelic series)
[3]
  binding signal: 8.15 upbm affinity estimate (log intensity, higher = more binding, comparable within an allelic series)
[8]
  binding signal: 7.74 upbm affinity estimate (log intensity, higher = more binding, comparable within an allelic series)
[6]
  binding signal: 9.49 upbm affinity estimate (log intensity, higher = more binding, comparable within an allelic series)
[9]
  binding signal: 7.82 upbm affinity estimate (log intensity, higher = more binding, comparable within an allelic series)
[10]
  binding signal: 7.81 upbm affinity estimate (log intensity, higher = more binding, comparable within an allelic series)
[7]
  binding signal: 9.16 upbm affinity estimate (log intensity, higher = more binding, comparable within an allelic series)
[11]
  binding signal: 7.75 upbm affinity estimate (log intensity, higher = more binding, comparable within an allelic series)
[12]
  binding signal: 7.79 upbm affinity estimate (log intensity, higher = more binding, comparable within an allelic series)

## CGGCGTGC
[1]
  binding signal: 8.01 upbm affinity estimate (log intensity, higher = more binding, comparable within an allelic series)
[2]
  binding signal: 7.84 upbm affinity estimate (log intensity, higher = more binding, comparable within an allelic series)
[3]
  binding signal: 8.12 upbm affinity estimate (log intensity, higher = more binding, comparable within an allelic series)
[8]
  binding signal: 7.7 upbm affinity estimate (log intensity, higher = more binding, comparable within an allelic series)
[9]
  binding signal: 7.74 upbm affinity estimate (log intensity, higher = more binding, comparable within an allelic series)
[13]
  binding signal: 7.08 upbm affinity estimate (log intensity, higher = more binding, comparable within an allelic series)
[10]
  binding signal: 7.73 upbm affinity estimate (log intensity, higher = more binding, comparable within an allelic series)
[11]
  binding signal: 7.75 upbm affinity estimate (log intensity, higher = more binding, comparable within an allelic series)
[14]
  binding signal: 7.28 upbm affinity estimate (log intensity, higher = more binding, comparable within an allelic series)
[12]
  binding signal: 7.71 upbm affinity estimate (log intensity, higher = more binding, comparable within an allelic series)
[15]
  binding signal: 7.16 upbm affinity estimate (log intensity, higher = more binding, comparable within an allelic series)

## CCGCGGTC
[1]
  binding signal: 7.69 upbm affinity estimate (log intensity, higher = more binding, comparable within an allelic series)
[2]
  binding signal: 7.87 upbm affinity estimate (log intensity, higher = more binding, comparable within an allelic series)
[3]
  binding signal: 7.89 upbm affinity estimate (log intensity, higher = more binding, comparable within an allelic series)
[16]
  binding signal: 9.33 upbm affinity estimate (log intensity, higher = more binding, comparable within an allelic series)
[17]
  binding signal: 9.33 upbm affinity estimate (log intensity, higher = more binding, comparable within an allelic series)
[18]
  binding signal: 9.33 upbm affinity estimate (log intensity, higher = more binding, comparable within an allelic series)

## CCGCTGGC
[1]
  binding signal: 7.68 upbm affinity estimate (log intensity, higher = more binding, comparable within an allelic series)
[2]
  binding signal: 7.51 upbm affinity estimate (log intensity, higher = more binding, comparable within an allelic series)
[3]
  binding signal: 7.74 upbm affinity estimate (log intensity, higher = more binding, comparable within an allelic series)
[4]
  binding signal: 8.89 upbm affinity estimate (log intensity, higher = more binding, comparable within an allelic series)
[13]
  binding signal: 6.67 upbm affinity estimate (log intensity, higher = more binding, comparable within an allelic series)
[14]
  binding signal: 7.05 upbm affinity estimate (log intensity, higher = more binding, comparable within an allelic series)
[15]
  binding signal: 6.73 upbm affinity estimate (log intensity, higher = more binding, comparable within an allelic series)
[5]
  binding signal: 8.76 upbm affinity estimate (log intensity, higher = more binding, comparable within an allelic series)

## CGGGTCGC
[1]
  binding signal: 8.13 upbm affinity estimate (log intensity, higher = more binding, comparable within an allelic series)
[2]
  binding signal: 8.41 upbm affinity estimate (log intensity, higher = more binding, comparable within an allelic series)
[3]
  binding signal: 8.28 upbm affinity estimate (log intensity, higher = more binding, comparable within an allelic series)
[19]
  binding signal: 9.33 upbm affinity estimate (log intensity, higher = more binding, comparable within an allelic series)
[16]
  binding signal: 9.47 upbm affinity estimate (log intensity, higher = more binding, comparable within an allelic series)
[17]
  binding signal: 9.59 upbm affinity estimate (log intensity, higher = more binding, comparable within an allelic series)
[18]
  binding signal: 9.55 upbm affinity estimate (log intensity, higher = more binding, comparable within an allelic series)
